Consider 40 molecules from PubChem BioAssay (NCI).

This is part of a sample that, as a whole, favours compounds with a hit. Of some 83,000 tested, about 20% had one in any assay.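 Cells were grown in 96-well plates and exposed to the test compound at a single concentration for 48 hours; results are reported as percent growth, with values below 10 considered active.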 A number with no mark means an inactive call. The source made the active and inactive calls.

In this assay the test system is SNB-19 CNS. The assay can be described thus: NCI-60 one-dose screen, 48 h (100 = growth as untreated, 0 = no growth, -100 = all killed). The settings on record: 10 µM unless noted. On the procedure: Growth inhibition of the SNB-19 human tumor cell line is measured as a screen for anti-cancer activity. Cells are grown in 96 well plates and exposed to the test compound for 48 hours. Compounds are tested at a single concentration, which is 10^-5 M for most compounds. The reported endpoint is percent growth (GI% or GIPRCNT), where numbers from 0 - 100% represent growth inhibition, and numbers from -100% - 0 represent cell death. For example, a value of 40 represents 60% growth inhibition. A value of 0 means no net growth occurred over the course of the experiment. A value of -40 indicates 40% of cells at the beginning of the experiment died by the end of the experiment. A value of -100 means all cells are dead at the end of the experiment.
NCI-60 Human Tumor Cell Lines Screen was performed using the standard one-dose NCI protocol, which is described in more detail at https://dtp.cancer.gov/discovery_development/nci-60/default.htm.
Compounds with GIPRCNT values below 10 were considered active. Activity score was based on GIPRCNT using the following formula: […]
Score is 0 for GIPRCNT values of 100 or above, 50 for GIPRCNT values of 0, and 100 for GIPRCNT values of -100.
Take `CC(C)[C@H]1COC(=O)N1[C@@H]1C(=O)N([C@@H](CCC(=O)N2CCN(C3CCCC3)CC2)C(=O)N[C@@H]2CCCc3ccccc32)[C@@H]1/C=C/c1cccc(Cl)c1`: the growth was 56.6%.
The value for `O=C1COCCN1c1ccc(NCc2cn(Cc3ccccc3)c3ccccc23)cc1` was 93.2%; that for `C#C[C@]1(O)CC[C@H]2[C@@H]3CC=C4c5nc(N)sc5CC[C@]4(C)[C@H]3CC[C@@]21C` was 71.6%.
The value for `Nc1ccc(NC(=O)c2ccccc2)c2c1C(=O)c1ccccc1C2=O` was 102%; that for `C=C(C)[C@@H]1CC[C@]2(C(N)=O)CC[C@]3(C)[C@H](CC[C@@H]4[C@@]5(C)C/C(=C/c6cccnc6)[C@H](O)C(C)(C)[C@@H]5CC[C@]43C)[C@@H]12` was 39% [100 µM]; that for `CC1(C)CC[C@]2(C(=O)O)CC[C@]3(C)C(=CC[C@@H]4[C@@]5(C)C/C(=C/c6ccco6)C(=O)C(C)(C)[C@@H]5CC[C@]43C)[C@@H]2C1` was -9.61% [100 µM] (active).
Next, `CCCC[C@@H](C=O)NC(=O)[C@H](CC(C)C)NC(=O)[C@H](CC(C)C)NC(=O)OCc1ccccc1`: 22.1%.
For the molecule `COc1ccc(C2CC(c3cc(OC)c(OC)c(OC)c3)=NN2C(C)=O)cc1OCC(=O)Nc1nc2ccc(C(F)(F)F)cc2s1` (stereo not given), the growth is 74.2%.
The value for `Cc1cccc(C[C@H](NC(=O)Nc2ccc(Cl)cc2F)C(=O)N[C@@H]2C(=O)N3C[C@H](OC(=O)CCN(C)C)C[C@H]3C(=O)N3CCCC[C@H]3C(=O)N[C@@H](C)C(=O)N3C[C@H](C)C[C@H]3C(=O)O[C@H]2C)c1` was 21.3%; that for `Cc1cc(C)c(-c2cc(O)c(-c3c(C)cc(C)cc3C)cc2O)c(C)c1` was 45.9%.
Take `O=C(O)CSCc1nnc2n(Cc3ccccc3)c(=O)c3c4c(sc3n12)CCCC4`: the growth is 97.3%.
`COc1ccc(C(=O)CSc2nccc(Nc3ccc(C(=O)O)cc3)n2)cc1`: the growth is 101%.
Turning to `Cc1ccc(Oc2c(/C=N/NC(=O)Cn3c(=O)sc4ccccc43)c(C)nn2-c2ccccc2)cc1`, the growth was 61.5%.
Next, `ClC1=C(Cl)C(Cl)=C(Cl)C1=Cc1ccccc1`: -16.8% (active); `O=C1NC(=O)C(Cc2ccc(OCc3ccc(-c4cc(F)c(F)c(F)c4)cc3)cc2)S1` (stereo not given): 93.5%; `O=C(Nc1ccc(Oc2ccc(F)cc2)c(Cl)c1)c1cnccn1`: 63.7%.
Next, `O=C1/C(=C\c2cn(CC(O)CN3CCCCC3)c3ccccc23)c2ccccc2N1c1c(Cl)cccc1Cl` (stereo not given): -71.2% (active); `CC(C)C1=NOC(=O)C1=Cc1cn(-c2ccccc2)nc1-c1ccc(Cl)cc1`: 86%; `Cn1cc(-c2nnc(-c3cn(C)c4ncc(Br)cc34)o2)c2ccccc21`: 87.6%.
The value for `OC(c1ccc(Cl)cc1)(c1ccc(Cl)cc1)C(O)(c1ccc(Cl)cc1)c1ccc(Cl)cc1` was 40.5%.
For `Cc1ccccc1-n1nnc(C(=O)Nc2nc3ccc(F)cc3s2)c1C`, the growth was 63.7%.
Consider `C=C(C)[C@@H]1CC[C@]2(C)[C@H](CC=C3[C@@H]4[C@@H](C)[C@H](C)CC[C@]4(C(N)=O)CC[C@]32C)[C@@]1(C)CCC#N`, for which the growth is 16.2% [100 µM].
Consider `CCc1ccc(-c2ccc(COc3ccc(CC4SC(=O)NC4=O)cc3)cc2)cc1` (stereo not given), for which the growth was 87.1%.
Next, `COCc1nc2ccccc2[nH]1`: 101%; `c1nc(N2CCOCC2)c2[nH]ccc2n1`: 107%.
With `C=C(C)[C@@H]1CC[C@]2(C(=O)NCCCCCCN(CCCN)CCCN)CC[C@]3(C)[C@H](CC[C@@H]4[C@@]5(C)CC[C@H](OCCCN)C(C)(C)[C@@H]5CC[C@]43C)[C@@H]12`, the growth is 80.8% [100 µM].
Next, `COc1ccc(NC(=S)NNc2ccc(-c3ccc(OC)c(OC)c3)nn2)cc1`: 97.1%.
The value for `COc1cccc(-c2[nH]c(=S)ncc2C(=O)c2ccccc2)c1` was 82.9%; that for `CCNc1cc2c(cc1Br)-c1ccccc1C2=O` was 96%; that for `CCOc1ccc(/C=C(\C#N)c2cc3ccccc3[nH]2)cc1` was 80.2%.
As to `COC(=O)c1cc(O)c2c(c1C(=O)OC)C[C@H]1[C@@H]3CC=C4C[C@@H](O)CC[C@]4(C)[C@H]3CC[C@]21C`, the growth was 66.9%.
Next, `Cc1ccc(N)c(O)c1`: 102%; `COC(=O)[C@]12CCC(C)(C)C[C@H]1C1=CC[C@@H]3[C@@]4(C)C/C(=C/c5cccnc5)C(=O)C(C)(C)[C@@H]4CC[C@@]3(C)[C@]1(C)CC2`: -23.1% [100 µM] (active); `COC(=O)[C@H](CC(C)C)NC(=O)NC(=O)NC(=O)CI`: 92%.
Next, `CC1=CC[C@@H]2C(C)(C)[C@@H](O)CC[C@@]2(C)[C@@H]1COc1ccc2ccc(=O)oc2c1`: 81.2%; `NC1=NC(=O)NC1(c1ccccc1)c1ccccc1`: 98.9%; `C[n+]1c2ccccc2nc2c(N)cc(N)cc21`: -5.7% (active).
`CCCn1ccnc1C(O)c1ccc(OCc2ccccc2)c(OC)c1` (stereo not given): the growth is 82.8%.
The value for `CCCCCCCCCCCCNC(=S)N/N=C/c1ccccc1O` was 80.2%; that for `Nc1nc(Nc2ccccc2)c2ncn(Cc3cc4c(cc3Br)OCO4)c2n1` was 17.3%.
